Results filed as inconclusive are left out. Activity calls are given as the source filed them. Calls follow the shape of the dose curve; as a rule, active = well fitted inhibition curve with a large enough effect; inconclusive = small, poorly fitted or top-dose-only effect; inactive = flat fitted curve, though single readings scatter. Square brackets hold non-standard residues; d marks the D form. Peptide text beside a SMILES is read from it. Dolaproine = CO[C@@H]([C@@H]1CCCN1)[C@@H](C)C(=O)O; Dil = CC[C@H](C)[C@H](NC)[C@@H](CC(=O)O)OC; NMeV = CN[C@H](C(=O)O)C(C)C
Assay: Identification of antibody-drug conjugate (ADC) payloads which are substrates of ATP-binding cassette drug efflux transporters: ABCG2-H460-MX20 cell line with Ko143
Settings: H460-MX20 (ABCG2) + Ko143, CellTiter-Glo viability, 48 h; series mostly up to 28.7 µM
Excerpt: Antibody-drug conjugates (ADCs) feature an antibody recognizing a specific protein joined to a potent toxic payload. Numerous antibody-drug conjugates have received FDA approval; however, clinical resistance arises. Resistance mechanisms include decreased expression or mutation of the antibody target, impaired payload release, or increased expression of ATP-binding cassette (ABC) efflux transporters associated with multidrug resistance. We therefore sought to characterize the interaction of ABC multidrug transporters with ADC payloads. We performed a high-throughput screen with 27 common ADC payloads using cells lines expressing ABC transporters P-glycoprotein (P-gp, encoded by ABCB1) or ABCG2 (encoded by ABCG2). Confirmatory assays were also performed using cells transfected to express P-gp, ABCG2, or MRP1 (encoded by ABCC1). Several commonly used ADC payloads were substrates of P-gp, including calicheamicin gamma1, monomethyl auristatin E, DM1, and DM4. All the pyrrolobenzodiazepines tested - SJG136, SGD-1882, SG2057, and SG3199 - were substrates of P-gp, ABCG2, and MRP1. […] These findings highlight the risk of transporter-mediated resistance with certain ADC payloads and underscore the importance of selecting payloads that evade ABC transporter recognition in future ADC development.
HEK-293 cells were transfected with empty vector (pcDNA) or vector containing the human ABCB1 (MDR-19), ABCG2 (R-5), or ABCC1 gene (MRP1) and were maintained in EMEM with 2 mg/mL G418 added to maintain transporter expression. The HeLa derivative KB-3-1 and the P-gp overexpressing KB-8-5-11 subline were maintained in DMEM; KB-8-5-11 additionally received 100 ng/mL colchicine. H460 parental cells were obtained from the Division of Cancer Treatment and Diagnosis Tumor Repository, National Cancer Institute at Frederick, MD and were cultured in RPMI. The ABCG2 expressing subline H460 MX20 was generated by selecting H460 cells in 20 nM mitoxantrone. Media in all cases was supplemented with 10% FBS and 1% penicillin-streptomycin. We explored 27 common ADC payloads, in two orthogonal, paired cell line sets-a drug selected and transfected set for each transporter--to identify substrates of the ABC transporters P-gp and ABCG2. Compounds were sourced from Levena Biopharma (San Diego, CA), Selleck Chem (Houston, TX), ChemieTek (Indianapolis, IN), or Microsource Discovery Systems (Gaylordsville, CT). Screening was performed as previously described. Briefly, cells were plated at a density of 500 cells/well in 1536 well plates with compounds added using a 1536-head pin tool (Kalypsys, San Diego CA). Cells were incubated with cytotoxic drugs and processed with CellTiter Glo reagent (Promega, Madison, WI) to determine viability after 48 hours. P-gp substrates were identified by comparing compound activity between paired sets of low-expressing (sensitive) and over-expressing (resistant) cell lines.

| Compound | Potency |
| --- | --- |
| COc1cccc2c1C(=O)c1c(O)c3c(c(O)c1C2=O)C[C@@](O)(C(=O)CO)C[C@@H]3O[C@H]1C[C@H]2[C@H](O[C@@H]3[C@@H](OC)OCCN32)[C@H](C)O1 | 0.2 nM (active) |
| CCc1c2c(nc3ccc(O)cc13)-c1cc3c(c(=O)n1C2)COC(=O)[C@]3(O)CC | 150 nM (active) |
| CC[C@H](C)[C@@H]([C@H](N)CC(=O)N1CCC[C@H]1[C@H](OC)[C@@H](C)C(=O)N[C@@H](Cc1ccccc1)c1nccs1)N(C)C(=O)[C@@H](NC(=O)[C@@H](NC)C(C)C)C(C)C | inactive |
| CC[C@H](C)[C@@H]([C@@H](CC(=O)N1CCC[C@H]1[C@H](OC)[C@@H](C)C(=O)N[C@@H](Cc1ccccc1)C(=O)O)OC)N(C)C(=O)[C@@H](NC(=O)[C@@H](NC)C(C)C)C(C)C (H-[NMeV]V[Dil][Dolaproine]F-OH) | 15000 nM (active) |
| CCN[C@H]1CO[C@@H](O[C@H]2[C@H](O[C@H]3C#C/C=C\C#C[C@]4(O)CC(=O)C(NC(=O)OC)=C3/C4=C\CSSSC)O[C@H](C)[C@@H](NO[C@H]3C[C@H](O)[C@H](SC(=O)c4c(C)c(I)c(O[C@@H]5O[C@@H](C)[C@H](O)[C@@H](OC)[C@H]5O)c(OC)c4OC)[C@@H](C)O3)[C@@H]2O)C[C@@H]1OC | 3.8 nM (active) |
| CC(C)(C)OC(=O)Nc1ccc2[nH]c(C(=O)N3C[C@@H](CCl)c4c3cc(O)c3ccccc43)cc2c1 | 6.7 nM (active) |
| CN(C)CCOc1ccc2[nH]c(C(=O)N3C[C@@H](CCl)c4c3cc(O)c3ccccc43)cc2c1 | 0.5 nM (active) |
| COC(=O)c1cc2c3c(cc(O)c2[nH]1)N(C(=O)c1cc2cc(OC)c(OC)c(OC)c2[nH]1)CC3CCl (stereo not given) | 0.8 nM (active) |
| CCN(C(C)=O)[C@H]1CO[C@@H](O[C@H]2[C@H](O[C@H]3C#C/C=C\C#C[C@]4(O)CC(=O)C(NC(=O)OC)=C3/C4=C\CSSSC)O[C@H](C)[C@@H](NO[C@H]3C[C@H](O)[C@H](SC(=O)c4c(C)c(I)c(O[C@@H]5O[C@@H](C)[C@H](O)[C@@H](OC)[C@H]5O)c(OC)c4OC)[C@@H](C)O3)[C@@H]2O)C[C@@H]1OC | 13.4 nM (active) |
| COc1cccc2c1C(=O)c1c(O)c3c(c(O)c1C2=O)C[C@@](O)(C(=O)CO)C[C@@H]3O[C@H]1C[C@H](N)[C@H](O)[C@H](C)O1 | 598 nM (active) |

Reference: PubChem BioAssay AID2061319 (National Center for Advancing Translational Sciences (NCATS), 2025)
